# Measurements reported in PubChem BioAssay AID652126 (The Scripps Research Institute Molecular Screening Center, 2013).
# Among all 370,000 compounds or so, about 3,700 (1%) were called active.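 The calls were made as follows: active = activation above the mean over all tested compounds plus 3 SD (cut at about 0.9% in these data); inactive = the rest.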 Shown is part of a subset that was picked to be rich in actives.
# Tested on: Nuclear hormone receptor DAF-12 (Strongyloides stercoralis)
# Assay: ssDAF-12 driven luciferase reporter activation – cell-based, luminescence, HEK293, GRIP1 co-expression, lit1-tk-luc, primary screen (AID 652126);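 also: 0% = DMSO-only wells and 100% = 3 µM delta7-dafachronic acid wells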
# Conditions: HEK293 ssDAF-12/GRIP1 lit1-tk-luc reporter, at 6.8 µM, active compounds read high, % of 3 µM dafachronic acid response
row,SMILES,activation
1,CC(C)C(C#CC1CC1)N(Cc1ccc2c(c1)OCO2)C(N)=NC(=O)/C=C/c1cccc(C(F)(F)F)c1 (stereo not given),-1.84% (inactive)
2,CCCn1nc(C(=O)Nc2ccc3nc(C)sc3c2)c2ccccc2c1=O,8.45% (active)
3,CCCn1cc(SCC(N)=O)c2ccccc21,-0.92% (inactive)
4,NC(c1csc(NC(=O)Nc2cccc(C(F)(F)F)c2)n1)C1CCCCC1 (stereo not given),-0.46% (inactive)
5,COc1ccnc(Oc2ccccc2)n1,-0.92% (inactive)
6,O=C(CN1CCc2ccccc2C1)Nc1cccc(S(=O)(=O)N2CCOCC2)c1,-0.91% (inactive)
7,CC(C)(C)C1CCC(=NNC(=O)c2ccc(Br)o2)CC1 (stereo not given),-0.04% (inactive)
8,CCOC(=O)[C@]12CCCC3=C1N(CCC3)C(=O)[C@@H](CC(=O)N1CCSCC1)C2,0.21% (inactive)
9,Nc1ccc(C(=O)Nc2ccccc2N)cc1,1.55% (active)
10,FC(F)(F)c1cccc(Cn2ccc3ccc(-c4ccc5ccn(Cc6ccccc6)c5c4)cc32)c1,-1.17% (inactive)
11,C[C@@H]1COc2cccc(N3CCCC3)c2S(=O)(=O)N1C,-1.35% (inactive)
12,CCOC(=O)C1CCN(C(=O)C(C)(C)NC(=O)Nc2ccccc2Cl)CC1,-0.72% (inactive)
13,CC[C@@H](CCC(=O)N(c1ccccc1)c1ccccc1)C1CC1,-1.64% (inactive)
14,O=S1(=O)c2c(cccc2N2CCSCC2)Oc2ccccc2CN1Cc1cn(Cc2ccc(F)cc2)nn1,-1.43% (inactive)
15,Cc1nc2ccccc2n1CC(O)c1ccccc1 (stereo not given),-1.14% (inactive)
16,COC(=O)C[C@@H]1CC[C@H]2[C@@H](COc3ccc(NS(=O)(=O)CC(F)(F)F)cc3C(=O)N2C)O1,-1.22% (inactive)
17,C=CCn1c(=O)c(C(=O)Nc2ncccc2O)c(O)c2ccccc21,-0.42% (inactive)
18,Cc1ccc(S(=O)(=O)Nc2nc3ccccc3nc2N2CCc3ccccc3C2)cc1,1.37% (active)
19,Cc1nc(CNc2ncnc3ccc(-c4ccc5c(c4)OCO5)cc23)cs1,-1.38% (inactive)
20,COc1ccc2nc(-c3ccccn3)ccc2c1,0.98% (active)
21,COc1ccc(-c2cc(C(=O)NC(C(=O)O)C(C)C)c(C)o2)cc1OC (stereo not given),-0.63% (inactive)
22,CCCCn1c(SCC(=O)NCC2CCCO2)nc2ccc(N3CCOCC3)cc2c1=O (stereo not given),-1.75% (inactive)
23,CN(C)CCNC(=O)Cc1ccc([N+](=O)[O-])cc1,-0.65% (inactive)

row,SMILES,activation
1,COC(=O)c1cc(S(=O)(=O)N2CCN(C(=O)C3CCCO3)CC2)cn1C (stereo not given),-1.3% (inactive)
2,O=C(N1CCOCC1)N1CC[C@H]2[C@H](CCCN2Cc2ccc(F)cc2)C1,-1.48% (inactive)
3,CCOC(=O)C1CCN(C(=O)C(C)(C)NC(=O)Nc2ccc(F)c(F)c2)CC1,-1.1% (inactive)
4,COC(=O)[C@]12C[C@H](CC(=O)NCc3cccs3)C(=O)N(CCc3ccc(OC)c(OC)c3)C1=C[C@H](C(C)C)O[C@@H]2C1CC1,-0.56% (inactive)
5,CCCN(c1ccc(C)cc1)c1nc(=O)c2cccnc2s1,1.12% (active)
6,Cc1csc(SCC(=O)Nc2sccc2C#N)n1,0.96% (active)
7,Cc1ccc(C(=O)N(Cc2ccccn2)CC2CCCO2)cc1 (stereo not given),-0.96% (inactive)
8,COc1cccc(C(O)Cc2nc3ccccc3n2C)c1OC (stereo not given),-1.62% (inactive)
9,Nn1c(SCC(=O)Nc2cccc3ccccc23)nnc1-c1cc(-c2ccc(F)cc2)n[nH]1,-1.45% (inactive)
10,COc1cncc(-c2cnc3sc(NCCc4ccccn4)nn23)c1,-1.45% (inactive)
11,O=C(CCCCCN1C(=O)C2C3C=CC(C3)C2C1=O)Nc1ccccn1 (stereo not given),-1.93% (inactive)
12,CCOC(=O)[C@]12CCCC=C1N(Cc1ccc(OC)cc1)C(=O)[C@@H]2CC(=O)N1CCOCC1,-0.73% (inactive)
13,O=C(CSc1nc2ccccc2s1)N=Nc1c(O)[nH]c2ccccc12,-1.23% (inactive)
14,COc1ccc(CSc2nnc(SCC(=O)Nc3ccccc3C(F)(F)F)s2)cc1,-1.22% (inactive)
15,CC(c1ccccn1)N(C)C(=O)c1ccc2nc(Cc3cccc(Cl)c3)oc2c1 (stereo not given),0.07% (inactive)
16,CC(CCN1CCC(C(O)(c2ccccc2)c2ccccc2)CC1)Oc1ccc(C(F)(F)F)cc1 (stereo not given),-0.69% (inactive)
17,CN(C)/C=C1\C=C(c2ccccc2)OC1=O,-0.4% (inactive)
18,COc1ccccc1CNC(=O)C1CCN(c2nc3ccccc3o2)CC1,-1.15% (inactive)
19,O=C(Nc1ccccc1)O/N=C1/CCCc2occc21,-1.48% (inactive)
20,CCN(CCNC(=O)C1=C(C)C(=O)OC12CCC(C)CC2)c1ccccc1 (stereo not given),3.96% (active)
21,CCn1c(SCC(=O)Nc2nccs2)nnc1-c1ccco1,-1.06% (inactive)
22,Cc1ccnc(-n2sc3ccccc3c2=O)n1,0.16% (inactive)
23,CCC1CCc2c(sc(NC(C)=O)c2C#N)C1 (stereo not given),-1.82% (inactive)

row,SMILES,activation
1,Cc1cccc(NC(=O)c2cccc(C(=O)Nc3cccc(C)c3C)n2)c1C,-0.53% (inactive)
2,COC(=O)C[C@@H]1C=C[C@@H](NS(=O)(=O)c2cccc(OC)c2)[C@@H](CO)O1,-0.52% (inactive)
3,COc1ccc(C(=O)c2c3ccc([N+](=O)[O-])cc3[n+]([O-])n2CCCN)cc1,-1.18% (inactive)
4,CCOC(=O)[C@]12CCCC3=C1N(CCC3)C(=O)[C@@H](CC(=O)NCc1cccs1)C2,-1.02% (inactive)
5,O=C(Nc1ccc(Cl)cc1)Nc1ccc(Oc2cccnc2)nc1,-1.82% (inactive)
6,COC(=O)c1c(NC(=O)COC(=O)[C@@H](NS(=O)(=O)c2ccccc2)C(C)C)sc2c1CCC2,-1.44% (inactive)
7,FC(F)(F)c1ccccc1Cc1c(-c2ccccc2)nc2c3ccccc3ccn12,-0.19% (inactive)
8,COc1cccc(N(CC(=O)NCCSc2ccccn2)S(C)(=O)=O)c1,-1.16% (inactive)
9,CCOC(=O)C1=C(C)NC2=C(C(=O)CC(C)(C)C2)C1c1ccc2c(c1)OCO2 (stereo not given),-1.32% (inactive)
10,O=C1CCC2(CCC(c3ccc(Cl)cc3)CC2)N1CCO (stereo not given),-1.42% (inactive)
11,Cc1[nH]nc(-c2ccc(OCc3cnn(-c4ccccc4)c3)cc2O)c1Oc1ccc(Cl)cc1,-0.99% (inactive)
12,COc1ccc(Cc2nc3ccc(C(=O)NCC4CCOCC4)cc3o2)cc1OC,-0.41% (inactive)
13,O=C(CCS(=O)(=O)c1ccccc1)Nc1ccc(Cl)c(Cl)c1,-1.34% (inactive)
14,CCOC(=O)[C@@]12CN(C(=O)OC(C)(C)C)CC=C1N(Cc1ccc(OC)cc1)C(=O)[C@H]2CC(=O)NCc1ccc(OC)c(OC)c1,-0.75% (inactive)
15,COc1ccc(C(=O)O/N=C(\N)c2ccccn2)cc1[N+](=O)[O-],1.15% (active)
16,NNc1nc2c(Cl)cccc2s1,-0.81% (inactive)
17,O=C(Nc1cccc(Cl)c1)c1cncn1-c1ccc(F)cc1,-1.04% (inactive)
18,CCCc1nc2c3ccccc3ccn2c1Cc1ccccc1C(F)(F)F,1.29% (active)
19,Cn1c(-c2ccco2)nc2cc3ccccc3cc21,1.86% (active)
20,COc1ccc(OC)c(S(=O)(=O)NCCC(C)C)c1,1.47% (active)
21,CN(CCc1ccccc1)C(=O)Cn1nc(-c2ccccc2)ccc1=O,-0.4% (inactive)
22,Cc1cccc(NC(=O)C[C@H]2CC[C@H]3[C@@H](COc4ccc(NC(=O)Nc5ccccc5)cc4C(=O)N3C)O2)c1,-1.84% (inactive)
23,COc1cc(/C=N/Nc2nc3ccccc3s2)ccc1O,2.25% (active)

row,SMILES,activation
1,c1ccc2sc(NN=C3CCCC3)nc2c1,1.21% (active)
2,C=CCN(Cc1ccc2c(c1)OCO2)C(C#CC1CC1)C(C)(C)C (stereo not given),-1.38% (inactive)
3,COc1cccc(N(C)C(=O)[C@@H](C)[C@@H](O)c2ccc3ccccc3c2)c1,-1.07% (inactive)
4,COC(=O)c1cc(S(=O)(=O)N2CCN(c3ccccc3C)CC2)cn1C,-1.46% (inactive)
5,CN(C)c1ccc(NC(=O)NC2CCCCN(Cc3ccc(Cl)cc3)C2=O)cc1 (stereo not given),-1.57% (inactive)
6,Cc1ccc(NC(=O)Nc2cccnc2)cc1,1.08% (active)
7,NC1=NN(c2cccc(C(=O)O)c2)C(=O)C1,0.3% (inactive)
8,O=C(CSc1nnc(-c2cccc(Cl)c2)n1Cc1ccco1)Nc1ccc(OCc2ccccc2)cc1,-1.14% (inactive)
9,COC(=O)CC1CCc2cc(C)cc(C(CC(C)C)NC(=O)[C@H](CC(C)C)NC(=O)OCc3ccccc3)c2O1 (stereo not given in full),-1.68% (inactive)
10,O=C(CCn1nnc2ccccc2c1=O)N[C@@H](Cc1c[nH]c2ccccc12)C(=O)O,-1.08% (inactive)
11,CCOC(=O)c1cc2n(c1N)-c1ccccc1C2=O,1.03% (active)
12,COc1cccc(C(=O)NNS(=O)(=O)c2ccc(F)cc2)c1,-1.09% (inactive)
13,C=CCN(C)CC#Cc1ccccc1,-0.95% (inactive)
14,O=C(COc1ccccc1Cl)Nc1ccc(C(=O)c2ccc(C(=O)O)cc2)cc1,-1.01% (inactive)
15,Cc1ccc(C2=NN(C)c3nc4ccccc4n3C2)cc1,1.2% (active)
16,Cc1cc(NC(=O)CSCC(=O)NC(C)c2ccccc2)no1 (stereo not given),-1.09% (inactive)
17,Nn1c(SCC(=O)Nc2nccs2)nnc1-c1ccco1,0.9% (active)
18,Nc1ccccc1/C=N\N=C/c1ccccc1N,1.95% (active)
19,Cc1ccc(NC(=O)Cc2nc(COC(=O)C(C)NS(=O)(=O)c3ccc(C)cc3)cs2)cc1 (stereo not given),0.98% (active)
20,Cc1ccc(CSc2nnc(SCC(=O)NN=Cc3cc(Br)ccc3F)s2)cc1,-1.54% (inactive)
21,CCCCOCCCNC(=O)C[C@H]1C[C@@]2(C(=O)OC)C(=C[C@H](COCc3ccccc3)O[C@@H]2C)N(Cc2cccc3ccccc23)C1=O,-1.25% (inactive)
